# CYP2C19 act: human CYP2C19 activators, primary screen, biochemical, luminescence; recombinant CYP2C19, luciferin-H EGE luminescence; active compounds read high; 0 = fully inhibited enzyme, 1 = untreated enzyme; activation factor at 5 µM; 96,000 tested, under 10 active; AID 1025, 2008;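 active = activation factor of at least 2 at 5 µM in the primary screen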;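 also: 0 = wells with 2.5 mM tranylcypromine and 1 = vehicle-only wells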
# CD11b adhes inh: inhibitors of CD11b/CD18 adhesion to fibrinogen, primary screen, K562 cells, luminescence; Integrin beta-2 (Homo sapiens) + Integrin alpha-M (Homo sapiens), P05107+P11215; ATPlite luminescence; Mn2+ added to activate the integrin; inhibition, % at 10 µM; 93,000 tested, 0.54% active;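 active = primary inhibition of 50% or more at 10 µM, then 40% or more on retest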
# Target sequence (P05107 whole entry, looked up, other chains not shown): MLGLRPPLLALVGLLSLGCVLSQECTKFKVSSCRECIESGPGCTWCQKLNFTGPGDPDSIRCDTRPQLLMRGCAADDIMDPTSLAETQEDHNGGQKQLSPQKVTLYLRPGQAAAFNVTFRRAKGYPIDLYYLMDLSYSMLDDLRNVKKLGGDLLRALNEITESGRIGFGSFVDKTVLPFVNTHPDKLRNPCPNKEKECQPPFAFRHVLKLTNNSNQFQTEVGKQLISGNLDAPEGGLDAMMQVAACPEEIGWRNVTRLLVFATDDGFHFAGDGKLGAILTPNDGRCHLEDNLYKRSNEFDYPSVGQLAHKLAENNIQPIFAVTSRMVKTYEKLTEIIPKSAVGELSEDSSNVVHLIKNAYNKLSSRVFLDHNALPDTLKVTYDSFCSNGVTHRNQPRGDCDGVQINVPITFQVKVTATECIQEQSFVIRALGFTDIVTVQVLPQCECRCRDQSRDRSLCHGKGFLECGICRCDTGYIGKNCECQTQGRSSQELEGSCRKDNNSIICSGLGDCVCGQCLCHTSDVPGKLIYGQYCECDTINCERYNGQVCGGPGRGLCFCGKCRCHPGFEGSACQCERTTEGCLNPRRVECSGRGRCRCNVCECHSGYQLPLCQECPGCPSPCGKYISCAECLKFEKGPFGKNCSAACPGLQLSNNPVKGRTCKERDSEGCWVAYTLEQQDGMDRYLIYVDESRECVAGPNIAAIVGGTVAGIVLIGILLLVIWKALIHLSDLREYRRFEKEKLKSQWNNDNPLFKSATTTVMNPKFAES
# CYP2C9 inhib: blockers of cytochrome P450 2C9 activity – biochemical, luminescence, ADME assay, primary screen; CYP2C9 Supersomes, luciferin-H conversion; AID 777, 2007; P11712; 96,000 tested, 20% active; inhibition, % at 5 µM;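 active = blocking of liver enzyme CYP2C9 beyond about 50% at 5 µM, limit read from the data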
# Mac1 fbg enh: enhancers of CD11b/CD18 adhesion to fibrinogen, primary screen, K562 cells, luminescence; ATPlite luminescence; activation, % at 10 µM; 93,000 tested, 0.07% active;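 active = 10 µM primary screen giving 50% or more activity, confirmed by 40% or more on retest at that dose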
# CYP2C19 inh: blockers of cytochrome P450 2C19 activity – biochemical, luminescence, ADME assay, primary screen; P33261; CYP2C19 Supersomes, luciferin-H EGE luminescence, 30 min; inhibition, % at 5 µM; 96,000 tested, 21% active; AID 778, 2007;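 active = CYP2C19 inhibition above a set limit at 5 µM in the primary screen, cut at about 50% in these data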;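 also: plate controls were negative control wells for no effect and 2.5 mM tranylcypromine positive control for full effect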
# CYP2C9 activ: human CYP2C9 activators, primary screen, biochemical, luminescence. 96,000 tested, 1.4% active. Cytochrome P450 2C9 (Homo sapiens), P11712. activation factor at 5 µM. AID 1024, 2008. recombinant CYP2C9, luciferin-H conversion; active compounds read high; factor 1 = untreated enzyme, 0 = blocked;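 active = activation factor of 2 or more for CYP2C9 at a 5 µM dose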;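 also: 0 = sulfaphenazole-blocked wells and 1 = vehicle-only wells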
# * hit, by the source's call; . = no result given. In the library only some 28% were active in any assay of this set; here they are far more common.
SMILES,CYP2C19 act,CD11b adhes inh,CYP2C9 inhib,Mac1 fbg enh,CYP2C19 inh,CYP2C9 activ
Cc1cc(C)c(S(=O)(=O)NCCCn2ccnc2)c(C)c1,.,-10.4,.,0.1,.,.
COc1cccc(OC)c1/C(O)=C(\C#N)c1nc2ccccc2[nH]1,0.4,23.8,23.9,-1.2,58.5*,0.8
CSc1cccc(NC(=O)CSc2ccc(C)cc2)c1,0.8,-6.5,-4.7,-4.4,19.0,1
Cn1cnnc1SCc1ccc(F)c2ccccc12,0.4,-16.9,-13.1,-0.6,55.6*,1.1
CCC(=O)Nc1cccc(NC(=S)NC(=O)c2ccccc2Cl)c1,0.7,.,-154.4,.,28.1,2.5*
CCOc1ccc(C2C=C(c3ccccc3)Nc3nnnn32)cc1 (stereo not drawn),0.4,-7.1,62.5*,-3.5,64.3*,0.4
CC(NC(N)=O)C12CC3CC(CC(C3)C1)C2 (stereo not drawn),0.7,7.8,13.6,2.7,30.7,0.9
OCCNCc1cc(Br)ccc1OCc1ccc(Cl)cc1,0.5,.,-3.2,.,52.9*,1
COc1ccc(-c2cc(C(=O)Nc3cc(C)n(Cc4ccc(Cl)cc4)n3)no2)cc1OC,1,11.6,-1.3,14.8,1.5,1
O=c1[nH]c(/C(=N\O)c2ccccc2)no1,0.8,-8.1,7.8,0.2,23.3,0.9
Cc1ccc(C(=O)Nc2c(C(=O)NCc3ccco3)cnn2-c2ccccc2)cc1,0.6,-18.8,55.6*,-3.0,37.7,0.4
CCN1CCN(C(c2ccc(OC)c(OC)c2)c2nnnn2C(C)(C)C)CC1 (stereo not drawn),1.1,-9.5,-2.9,-1.6,-13.1,1
CCN1C(=O)C(O)(CC(=O)c2ccccn2)c2ccccc21 (stereo not drawn),1,-9.5,0.4,-4.9,0.3,1
Cc1ccc(C(=O)NC(N2CCCC2)C(Cl)(Cl)Cl)cc1 (stereo not drawn),0.3,.,12.5,.,69.0*,0.9
Cc1oc2ccc(OCc3ccccc3F)cc2c1C(=O)O,1,4.6,39.6,-0.6,2.8,0.6
Cc1cc(C(=O)N2CCC(C(F)(F)F)n3nccc32)on1 (stereo not drawn),1,16.7,-12.8,-1.6,-0.3,1.1
COCCn1c(C)cc(C(=O)COc2nc3ccccc3nc2C)c1C,0.8,10.2,-4.5,0.5,15.8,1
CCn1nc(C(=O)N2CCc3ccccc3C2)c2ccccc2c1=O,0.3,5.0,69.4*,3.1,65.5*,0.3
O=S(=O)(Nc1ccc2c(c1)OCCO2)c1cnc[nH]1,0.9,17.2,77.5*,-2.9,12.3,0.2
CCCc1cc(Nc2c(C)n(C)n(-c3ccccc3)c2=O)n2c(nc3ccccc32)c1C#N,0.9,.,61.8*,.,6.3,0.4
Cn1c(=O)c2c3c(sc2n2c(SCC(N)=O)nnc12)CC(C(C)(C)C)CC3 (stereo not drawn),0.4,29.9,14.4,2.0,57.5*,0.9
COc1ccccc1N1CCN(S(=O)(=O)c2ccccc2F)CC1,0.4,-22.6,64.1*,0.2,63.8*,0.4
CC(=O)c1ccc(-n2nnnc2SCC(=O)NNC(=O)c2ccco2)cc1,1,.,-4.4,.,-1.7,1
Oc1c(Cl)cc(Cl)cc1C(C#Cc1ccccc1)N1CCOCC1 (stereo not drawn),0.8,-3.3,67.0*,-6.0,23.8,0.3
CCOc1ccc(OCC)c(-c2c(=O)n(OCc3ccc(C(C)(C)C)cc3)c3ccccc3[n+]2[O-])c1,0.1,.,52.4*,.,87.8*,0.5
SMILES,CYP2C19 act,CD11b adhes inh,CYP2C9 inhib,Mac1 fbg enh,CYP2C19 inh,CYP2C9 activ
COc1ccc(OCC(=O)Nc2ccc(S(=O)(=O)Nc3cc(C)nc(C)n3)cc2)cc1,0.9,23.2,13.5,2.5,13.7,0.9
CN(CC(=O)Nc1ccc2c(c1)OCCO2)S(=O)(=O)c1ccc(Br)s1,0.3,-8.0,64.5*,-1.1,67.7*,0.4
Cc1cc(NC(=O)Cc2cccs2)nn1CC(=O)NCc1ccco1,1,-14.3,-11.3,2.4,0.7,1.1
CC(C)CCNC(=O)c1nnc(Cc2ccc(Cl)cc2)o1,0.9,-9.5,-89.1,0.1,11.6,1.9
CCN(CC)S(=O)(=O)c1ccc(-c2nnc(SCC(=O)Nc3nc(C)cs3)o2)cc1,0.9,9.6,46.5,1.2,6.6,0.5
CCCCCCc1nc2ccccc2c(=O)n1NC(=O)c1c(O)c2cccc3c2n(c1=O)CCC3,1,4.9,40.4,3.1,1.3,0.6
S=c1[nH]cc(-c2ccccc2)n1-c1ccccc1,0.2,.,78.4*,.,79.1*,0.2
C1=C(c2ccccc2)CCN(c2ncnc3nc[nH]c23)C1,0.5,10.8,17.3,2.2,53.6*,0.8
Cc1ccc(-c2ccc(=O)n(CCC(=O)NCCN3CCCCC3C)n2)cc1 (stereo not drawn),1,-15.5,-3.1,6.9,-2.8,1
CCn1c(C(=O)NCc2cccnc2)cc2sc(Cl)cc21,0,-10.3,90.4*,4.1,99.1*,0.1
COc1cc(OC)cc(-c2cc3nc(C)c(CCC(=O)O)c(C)n3n2)c1,0.8,-18.1,24.5,-0.8,19.2,0.8
Cc1ccc(SCC(=O)N(Cc2nc(-c3ccccc3)no2)C(C)C)cc1,0.2,36.4,78.8*,-1.1,76.9*,0.2
O=C(CCC(=O)c1cccs1)Nc1ccccc1F,0.5,-10.3,12.6,2.7,52.2*,0.9
COc1ccc(-c2cc(C(=O)NCC(C)C)no2)cc1,1,-15.4,4.4,-0.9,-3.0,1
CC(=O)N1CCN(C(=O)COc2ccc(Br)cc2)CC1,0.1,-19.2,-0.4,0.0,88.8*,1
CN(C)c1ccc(N=Nc2ccccc2C(=O)OCC(=O)N(C)c2ccccc2)cc1,.,55.1,.,-6.8,.,.
CCn1cc(S(=O)(=O)CC(=O)Nc2ccc3c(c2)OCCO3)c2ccccc21,0.6,-0.5,69.6*,-1.5,36.5,0.3
O=S(=O)(/N=C(/Nc1cccc2ccccc12)c1ccccc1)c1cccs1,0.1,-55.0,84.3*,1.0,90.0*,0.2
O=C(NCc1ccco1)C1CC(=O)N(c2ccc(F)cc2)C1 (stereo not drawn),1,0.4,-21.3,-4.2,-0.3,1.2
Cc1ccc(S(=O)(=O)Nc2ccc3c(c2)nc2n3CCN(Cc3ccccc3)C2)cc1,0.2,-1.5,95.5*,-2.5,82.7*,0
c1ccc(OCc2nn3c(Cn4nnc5ccccc54)nnc3s2)cc1,0.8,15.2,8.1,-1.9,24.7,0.9

# Source: PubChem (Sanford-Burnham Center for Chemical Genomics)
